PKA-R1A act: PKA-R1A complex activation; P00514+P68181; PKA-R1A dissociation, Cy5-IP20 fluorescence polarization; scaled: DMSO 0%, 113 µM cGMP 100%; activation, % at 11.4 µM; 340,000 compounds, 0.083% hits;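 active = percent activation above the mean of all tested compounds plus 3 SD, cut at about 19% in these data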;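 note: higher means more PKAc released from R1A so a rise in polarization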
PAFAH1B2 FP inh: blocks human PAF acetylhydrolase 1b catalytic subunit 2; P68402; recombinant PAFAH1B2, FP-rhodamine activity probe, fluorescence polarization; inhibition, % at 3.39 µM; 340,000 compounds, 1.2% hits;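 active = inhibition above the mean of all tested compounds plus 3 SD, cut at about 24% in these data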
Target sequence (P68402 whole entry, looked up): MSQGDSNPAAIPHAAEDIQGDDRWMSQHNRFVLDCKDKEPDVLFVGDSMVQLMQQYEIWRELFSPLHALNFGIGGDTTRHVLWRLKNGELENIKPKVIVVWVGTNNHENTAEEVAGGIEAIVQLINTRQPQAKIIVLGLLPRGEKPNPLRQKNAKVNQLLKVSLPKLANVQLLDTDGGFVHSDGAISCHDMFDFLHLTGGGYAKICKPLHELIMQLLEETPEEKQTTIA
PKA-R2B act: activators of human PKA-R2B complex; AID 504700; activation, % at 11.4 µM; 340,000 compounds, 0.079% hits; PKA-R2B holoenzyme dissociation, Cy5-IP20 fluorescence polarization; R2B truncated from residue 108, S112A mutant; 0% DMSO only, 100% 113 µM cGMP; P22694+P31323;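 active = activation above a cutoff set at the mean over all compounds plus 3 SD, cut at about 18% in these data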;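 note: higher means more holoenzyme dissociation and a rise in polarization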
PAFAH2 inh: PAFAH2 (human) inhibition; Q99487; recombinant PAFAH2, FP-rhodamine activity probe, fluorescence polarization; inhibition, % at 3.39 µM; 340,000 compounds, 0.99% hits;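 active = inhibition above the mean over all tested compounds plus 3 SD, cut at about 30% in these data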;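 note: inhibitors block probe labeling of enzyme so polarization drops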
PAFAH1B3 inh: blocks human PAF acetylhydrolase 1B catalytic subunit 3; inhibition, % at 3.39 µM; recombinant PAFAH1B3, FP-rhodamine probe, fluorescence polarization; 340,000 compounds, 0.28% hits;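 active = inhibition above the screen-wide average of all tested compounds plus 3 SD, cut at about 25% in these data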
pPAFAH inh: inhibitors of human plasma PAF acetylhydrolase (pPAFAH) | Q13093 | recombinant pPAFAH, FP-rhodamine probe fluorescence polarization | inhibition, % at 3.39 µM | 330,000 compounds, 1.5% hits;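 active = inhibition above the mean inhibition across the screen plus 3 SD, cut at about 25% in these data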;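 note: inhibitors block binding of the rhodamine activity-based probe so polarization drops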
Target sequence (Q13093 whole entry, looked up): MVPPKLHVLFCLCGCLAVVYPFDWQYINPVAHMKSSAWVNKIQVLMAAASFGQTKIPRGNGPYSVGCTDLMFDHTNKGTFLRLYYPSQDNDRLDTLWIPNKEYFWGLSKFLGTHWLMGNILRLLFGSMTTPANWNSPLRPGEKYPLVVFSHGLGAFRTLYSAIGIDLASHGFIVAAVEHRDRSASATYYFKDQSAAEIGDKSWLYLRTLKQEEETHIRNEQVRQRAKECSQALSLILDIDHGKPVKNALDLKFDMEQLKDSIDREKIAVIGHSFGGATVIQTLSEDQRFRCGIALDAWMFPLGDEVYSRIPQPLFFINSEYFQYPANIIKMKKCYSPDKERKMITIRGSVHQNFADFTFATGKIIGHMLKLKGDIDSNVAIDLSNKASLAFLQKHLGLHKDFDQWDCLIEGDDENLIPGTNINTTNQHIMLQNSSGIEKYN
PAFAH2 FP conf: PAFAH2 (human) inhibition, confirmed; shares compounds with PAFAH2 inh; recombinant PAFAH2, FP-rhodamine activity probe, fluorescence polarization; inhibition, % at 3.39 µM; 2,300 compounds, 65% hits; AID 493030;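 active = mean inhibition over three repeats above a set limit taken from the earlier primary screen, cut at about 30% in these data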;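 note: inhibitor blocks binding of rhodamine activity probe so polarization falls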
Each line names hits and unclear results; the compound was inactive in the other large screens (follow-up assays come after a bar, where shown). A selection: hits, their analogues and other compounds. The true share with any hit is near 2.6%.

O=C(CNC(=O)c1cccs1)Nc1ccc(N2CCOCC2)cc1	none
Cc1ccc(NC(=O)COC(=O)c2cccc3c2C(=O)c2ccccc2C3=O)c(C)c1	none
CCCCn1c(N)c(N(CCOC)C(=O)c2ccc(S(=O)(=O)N3CCC(C)CC3)cc2)c(=O)[nH]c1=O	none
CCN(CC)c1ccc(C(=O)OCC(=O)N(C(C)C)C(C)C)cc1	none
Cn1nccc1C(=O)OCC(=O)Nc1cccc(Cl)c1	PAFAH2 inh 66.2 | PAFAH2 FP conf 52.5
CCCc1cc(=O)n2[nH]c(Cc3ccccc3)nc2n1	PAFAH2 inh 31 | PAFAH2 FP conf inactive
CC(=O)c1ccc(OCC(=O)Nc2ccc3c(c2)OCO3)cc1	none (no result: PAFAH1B2 FP inh, PAFAH2 inh, PAFAH1B3 inh, pPAFAH inh)
CC(C)(C)OC(=O)C[C@H]1C/C=C\C[C@@H](CC(=O)N[C@H](CO)Cc2ccccc2)C(=O)NC[C@H](c2ccccc2)OC1=O	PAFAH2 inh 52 | PAFAH2 FP conf inactive
O=C(COC(=O)c1ccc(S(=O)(=O)N2CCCC2)cc1)Nc1ccccc1	none
CCOC(=O)N1CCN(C(=O)Cc2ccc(Cl)cc2)CC1	none
COc1ccc(C(=O)Nc2nnc(SCC(=O)NCc3ccco3)s2)c(OC)c1	none
O=C1C(C=Nc2ccccc2O)=C(O)c2ccccc21	none
S=c1[nH]nc(-c2ccc(Br)cc2)n1Cc1ccccc1	none
O=C(COC(=O)c1ccccc1SCC(=O)N1CCCC1)NC1CCCCC1	PAFAH2 inh 83 | PAFAH2 FP conf 73
CCOc1ccc(C(=O)OCC(=O)NC2CCCCCCC2)cc1	PAFAH2 inh 93 | PAFAH2 FP conf 86
CC1CCC2(CC1)NC(=O)N(NC(=O)C1CCN(C(=O)c3ccc(Cl)cc3)CC1)C2=O (configuration not stated)	none (no result: pPAFAH inh)
COCc1c(C(=O)OCc2nc3ccsc3c(=O)[nH]2)oc2ccccc12	none
COc1ccccc1CNC(=O)COC(=O)c1ccc(N2CCCC2=O)cc1	PAFAH2 inh 60.2 | PAFAH2 FP conf 46.4
O=[N+]([O-])c1cc(Cl)cc(/C=N/Nc2nc3ccccc3s2)c1O	PAFAH2 inh 65 | PAFAH2 FP conf 46
COc1ccc(OCc2cc(C(=O)N3C[C@H]4CC[C@H]3C4)no2)c(Cl)c1	none
CC(C)(C)NC[C@H](O)COc1cccc2c1CCCC2=O	none
CC(=O)c1c(C)[nH]c(C(=O)OCC(=O)Nc2ccccc2Cl)c1C	PAFAH2 inh 33 | PAFAH2 FP conf inactive
O=C(COC(=O)c1ccccn1)Nc1cccc(Cl)c1	none
N#CC1(NC(=O)COC(=O)c2ccccc2SCC(=O)N2CCCC2)CCCCC1	PAFAH2 inh 81 | PAFAH2 FP conf 80
O=C(OCc1nnc(-c2ccccc2)o1)c1ccc2c(c1)OCO2	PAFAH2 inh 58 | PAFAH2 FP conf 60
Nc1ccc(C(=O)OCC(=O)NC2CC2)cc1[N+](=O)[O-]	PAFAH2 inh 59.3 | PAFAH2 FP conf 47.8
CCCNC(=O)COC(=O)/C=C/c1ccco1	PAFAH2 inh 36 | PAFAH2 FP conf inactive
COc1cccc(CNC(=O)CCC2CCCN(C(=O)Cc3ccccc3F)C2)c1 (configuration not stated)	none
O=C(O)C(c1ccccc1)C(O)c1ccc2c(c1)OCO2 (configuration not stated)	none (no result: pPAFAH inh)
O=C1OC(c2ccccc2)(c2ccccc2)c2ccsc21	none (no result: PAFAH1B2 FP inh, PAFAH2 inh, PAFAH1B3 inh, pPAFAH inh)
COc1cccc(NC(=O)COC(=O)/C=C/c2c(C)nn(-c3ccccc3)c2C)c1	PAFAH2 inh 78 | PAFAH2 FP conf 80
COc1ccc(C(=O)OCC(=O)NC(Cc2ccccc2)C(C)=O)cc1S(=O)(=O)N1CCCC1 (configuration not stated)	PAFAH2 inh 35 (no result: pPAFAH inh) | PAFAH2 FP conf 32
CCOC(=O)c1c(C)[nH]c(C(=O)OCC(=O)Nc2ccccc2)c1C	PAFAH2 inh 34 | PAFAH2 FP conf 34
O=C(COC(=O)/C=C/c1ccccc1)NCc1ccc(Cl)cc1	PAFAH2 inh 34 | PAFAH2 FP conf 34
O=c1[nH][nH]c(=O)c2c1[nH]c(=S)n2Cc1ccccc1	none (no result: pPAFAH inh)
O=C(OCc1nnc(-c2ccc(Cl)cc2)o1)c1ccc(O)cc1	PAFAH2 inh 75 | PAFAH2 FP conf 68
O=C(Cn1nc2ccccc2n1)N/N=C/c1cc(Cl)cc([N+](=O)[O-])c1O	PAFAH2 inh 30 (no result: pPAFAH inh) | PAFAH2 FP conf inactive
Cn1ncc(Br)c1C(=O)N1CCCCCC1	none
C#CCN(CC=C)C(=O)C1CCC(=O)N(CCCc2ccccc2)C1 (configuration not stated)	none
O=C(CN1C(=O)NC2(CCCC2)C1=O)Nc1ccccc1F	none
CCCc1cc(=O)n2[nH]c(C)nc2n1	none
CCOc1ccc(C(=O)NCC(=O)OCc2nnc(-c3ccccc3)o2)cc1OCC	PAFAH2 inh 60 | PAFAH2 FP conf 53
Cc1ccc(C(CC(=O)O)NC(=O)c2ccc(S(=O)(=O)N3CC(C)OC(C)C3)cc2)cc1 (configuration not stated)	none
Cc1[nH]c2ccccc2c1C(=O)C(=O)NCc1nnnn1-c1ccc(F)c(F)c1	none (no result: PAFAH1B2 FP inh, PAFAH2 inh, PAFAH1B3 inh, pPAFAH inh)
CCOc1ccc(C(=O)NCC(=O)OCC(=O)NC2CCCC2)cc1	PAFAH2 inh 36 | PAFAH2 FP conf inactive
O=C(COC(=O)C1CC1)NCc1ccccc1Cl	PAFAH2 inh 58 | PAFAH2 FP conf 52
Cc1ccccc1NC(=O)COC(=O)c1cccc(S(=O)(=O)N2CCCCC2)c1	PAFAH2 inh 45 | PAFAH2 FP conf inactive
CC(NC(=O)COC(=O)/C=C/c1cccc(F)c1)c1ccccc1 (configuration not stated)	PAFAH2 inh 46 | PAFAH2 FP conf 34
CN(Cc1ccccc1)C(=O)COc1cccnc1[N+](=O)[O-]	none
CS(=O)(=O)c1ccccc1-c1nnc(NC(=O)Cc2ccccc2)o1	none
COc1cc(/C=C/C(=O)OCC(=O)NC(C)c2ccccc2)cc(OC)c1OC (configuration not stated)	PAFAH2 inh 31 | PAFAH2 FP conf inactive
Cc1ccc(N2CC(C(=O)NCc3n[nH]c(=O)c4ccccc34)CC2=O)cc1C (configuration not stated)	none
CC1(C)Cc2c(C#N)c(N)sc(=S)c2CS1	none
O=C(COC(=O)c1ccc2c(c1[N+](=O)[O-])C(=O)c1ccccc1C2=O)NC1CC1	PAFAH2 inh 36 | PAFAH2 FP conf inactive
CC(C)(C)OC(=O)C[C@@H]1C/C=C\C[C@@H](CC(=O)N[C@H](CO)Cc2ccccc2)C(=O)NC[C@H](c2ccccc2)OC1=O	none
CCN(CC)CCNC(=O)c1ccc(NC(=O)c2ccccc2-c2ccc(C(F)(F)F)cc2)cc1	none
O=C(Nc1cccc(Cl)c1)c1cc(N=Nc2ccc([N+](=O)[O-])cc2Cl)ccc1O	PAFAH2 inh 33 | PAFAH2 FP conf inactive

Screens as filed in PubChem.
